PubChem BioAssay AID493185 (National Center for Advancing Translational Sciences (NCATS), 2011)
Calls of active or inactive are those of the source. Where a call stands in place of a potency, no number is given. Calls follow the shape of the dose curve; as a rule, active = well fitted activation curve with a large enough effect; inconclusive = small, poorly fitted or top-dose-only effect; inactive = no such curve, though single readings can be large or run the other way.

Test: Counterscreen for Identifying a Potential Treatment of Ataxia-Telangiectasia: Hit Validation
Details: cell-free AlphaLISA/AlphaScreen artifact counterscreen, PBS only, no cells; series mostly up to 76.9 µM
How it was run: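 Cell-free AlphaLISA counterscreen: compounds (up to 76.7 uM final) in PBS with detection mix of anti-pKAP1 and anti-KAP1 antibodies on donor/acceptor beads plus lysis buffer, incubated 6 hr at 25C before AlphaScreen read.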
Potency is read from the fitted curve at half-maximal effect.

Row | Structure (SMILES) | Potency
1 | CCOc1ccc(C(=O)NC(=S)Nc2cccnc2)cc1[N+](=O)[O-] | inactive
2 | COc1ccc(-c2nn(C)c(=O)[nH]2)cc1 | inactive
3 | Fc1cccc(Cl)c1/C=C/c1cnc2ccccc2n1 | inactive
4 | C=Cc1c(C)c2cc3[nH]c(cc4nc(cc5nc(cc1[nH]2)C(C)=C5CCC(=O)O)C(CCC(=O)O)=C4C)c(C)c3C=C | 29.2 µM (active)
5 | CNC(=O)Cc1csc2ccc(C)cc12 | inactive
6 | Clc1cccc(Cl)c1CSc1nnc(-c2ccncc2)s1 | inactive
7 | COc1cc(CCC(=O)OCC(=O)N2CCc3ccccc32)cc(OC)c1OC | inactive
8 | Cc1nnc(SCC(=O)NC(=O)Nc2ccc3c(c2)OCCO3)n1N | inactive
9 | Cc1[nH]c2c(C)cccc2c1CN1CCC(CO)(Cc2ccccc2)CC1 | inactive
10 | O=C(CSc1ccccn1)N/N=C/C=C/c1ccccc1 | inactive
11 | C=CCN1C(=O)/C(=C/C(=O)OC)S/C1=N\NC(=O)c1ccccc1 | inactive
12 | O=C(c1ccc(F)cc1)c1ccc(N2CCCCC2)cc1 | inactive
13 | O=C(c1cccc(F)c1)N1CCCC(C(=O)N2CCCCCC2)C1 (stereo not drawn) | inactive
14 | CS(=O)(=O)c1ccc(-c2csc(-c3cccnc3)n2)cc1 | inactive
15 | CCN1CCN(CC(=O)Nc2ccc(C(C)=O)cc2)CC1 | inactive
16 | CCOc1ccc(NC2=NCC(=O)N2Cc2cccs2)cc1 | inactive
17 | CC(O)[C@H]1CNC(=O)C(=O)N1CC1(c2ccccc2)CC1 (stereo partly drawn) | inactive
18 | O=C1C2C3C=CC(CC3)C2C(=O)N1c1cccc(Br)c1 (stereo not drawn) | inactive
19 | CCN(c1ccccc1)S(=O)(=O)c1ccc(Cl)c(C(=O)N(CC2CCCO2)C2CCS(=O)(=O)C2)c1 (stereo not drawn) | inactive
20 | COc1cccc(CNCc2ccc(OC)c3ccccc23)c1OC | inactive
21 | O=[N+]([O-])c1ccc(F)cc1F | inactive
22 | CN(C)C(=O)CN(C)S(=O)(=O)c1ccc(Cl)cc1 | inactive
23 | Cc1ccc(OCC(=O)N(Cc2cccs2)C2CCS(=O)(=O)C2)cc1C (stereo not drawn) | inactive

Row | Structure (SMILES) | Potency
24 | O=C(CCCn1nnnc1CN1CCOCC1)N1CCC(c2ccc(F)cc2)C1 (stereo not drawn) | inactive
25 | COc1ccc(Cl)cc1NC(=O)C[n+]1cccc(C)c1 | inactive
26 | Cc1ccc(C(=O)c2c(C)oc3c2C(=O)C(=O)c2ccccc2-3)cc1 | inactive
27 | COC(=O)Cc1ccc(NC(=S)NCCSc2ccc(Cl)cc2)cc1 | inactive
28 | COC(=O)c1ccncc1C(=O)Nc1ccc(Oc2ncc(C(F)(F)F)cc2Cl)cc1 | inactive
29 | CCC(C)N1C(=S)SC(C)(C)C1N(O)C(=O)NC1CCCCC1 (stereo not drawn) | inactive
30 | O=c1c2cc(Br)ccc2nc(-c2ccccc2)n1O | inactive
31 | COc1ccc(NCc2cc(=O)oc3cc(NC(C)=O)ccc23)cc1 | inactive
32 | COc1ccccc1[C@H]1C(c2cccc(Cl)c2)=NN(c2ccccc2)[C@@H]1CO | 29.2 µM (active)
33 | CCn1nc(C)c(/C=N/NC(=O)Cn2cncn2)c1C | inactive
34 | O=C(O)CCC(=O)NN1C(=O)c2ccccc2NC1c1ccco1 (stereo not drawn) | inactive
35 | O=C(Nc1ccccc1Oc1ccccc1)c1cccs1 | inactive
36 | CC1CC(C)CN(S(=O)(=O)c2ccc(C(=O)NCCCn3ccnc3)cc2)C1 (stereo not drawn) | inactive
37 | CCn1nc(C)c(CNC(=O)c2cc(COc3ccc(F)cc3Cl)on2)c1C | inactive
38 | O=C(CCCC(=O)N1CCCC1)N1CCCC1 | inactive
39 | S=c1[nH]nc(COc2ccccc2)n1/N=C/c1ccccc1Cl | inactive
40 | COc1cc(C(=O)NCCC(=O)NCCCN2CCCCC2)cc(OC)c1OC | inactive
41 | O=C(CNCc1cccs1)Nc1cc(S(=O)(=O)N2CCCC2)ccc1Cl | inactive
42 | Fc1ccc(C2N(c3ccccc3)C(=S)N3CCCN23)cc1 (stereo not drawn) | inactive
43 | COc1ccc2nc(NCCCNC(=O)c3cc(OC)c(OC)c(OC)c3)c(C#N)cc2c1 | 29.2 µM (active)
44 | CNC(=S)N(CCO)Cc1cc2cc3c(cc2[nH]c1=O)OCCO3 | inactive
45 | COc1cccc(CN(C)CC(=O)NCc2ccc(F)cc2)c1OC | inactive
46 | CCCc1ccc(S(=O)(=O)Nc2ccc(C)c(NS(C)(=O)=O)c2)cc1 | inactive

Row | Structure (SMILES) | Potency
47 | N=c1ccn(Cc2ccc([N+](=O)[O-])cc2)cc1 | inactive
48 | CC(=O)Nc1ccc(NC2=CC(=O)c3ccccc3C2=O)cc1 | inactive
49 | O=C(NC12CC3CC(CC(C3)C1)C2)c1cccc(OC(F)F)c1 | inactive
50 | Oc1ccc(-c2nccc(-c3ccc(F)cc3)n2)cc1 | inactive
51 | C[C@H](NC(=O)OC(C)(C)C)C(=O)NCC1CCC(C(=O)N[C@@H](Cc2ccccc2)C(=O)O)CC1 (stereo partly drawn) | inactive
52 | Cc1ccc(-c2noc(CCC(=O)NC3CCN(Cc4ccccc4)CC3)n2)cc1 | inactive
53 | CCOc1ccc(NC2=CC(=O)CCC2)cc1 | inactive
54 | O=C(Nc1cnn(C23CC4CC(CC(C4)C2)C3)c1)c1cnn2cccnc12 | inactive
55 | CCS(=O)(=O)N1Cc2ccccc2CC1C(=O)Nc1cccc(OC)c1 (stereo not drawn) | inactive
56 | Cn1cc(S(=O)(=O)Nc2ccc(OC(F)(F)F)cc2)c(=O)n(C)c1=O | inactive
57 | CCCCn1c2c(c(=N)c3ccccc31)CCC2 | inactive
58 | COc1ccc(-n2c(=S)[nH]c3ccccc3c2=S)cc1 | inactive
59 | CNC(=O)c1ccc(-c2sc3nc(N4CCOCC4)c4c(c3c2N)CC(C)(C)OC4)o1 | 46.3 µM (active)
60 | CC1CCCC(C)N1CCCNC(=O)Cn1ncc2c3ccccc3n(C)c2c1=O (stereo not drawn) | inactive
61 | Cc1cccc(C)c1NC(=O)COC(=O)c1cc(=O)c2ccccc2o1 | inactive
62 | COc1ccccc1N1CCN(C(=O)c2cc(=O)c3c(C)cc(C)cc3o2)CC1 | inactive
63 | Cc1ccc(C)c(-c2csc(Nc3ncccn3)n2)c1 | inactive
64 | O=C(CN1C(=O)c2cccc([N+](=O)[O-])c2C1=O)NCc1ccccc1 | inactive
65 | COC(=O)c1cccc2c1-c1ccccc1/C2=N\NC(N)=O | inactive
66 | CC(=O)c1ccc([N+](=O)[O-])c(CS(=O)(=O)c2ccc(Cl)cc2)c1 | inactive
67 | Cc1c(Cc2ccccc2)c(NCCCO)n2c(nc3ccccc32)c1C#N | inactive
68 | Cc1ccccc1OCC(=O)Nc1cccc(C(=O)O)c1 | inactive
69 | Cc1nn(C)c(Cl)c1CN1CCN(C2CCCC2)C(CCO)C1 (stereo not drawn) | inactive

Row | Structure (SMILES) | Potency
70 | CNC(=O)c1ccc(-c2cc3onc(-c4ccccc4)c3c(=O)n2C)cc1 | inactive
71 | O=C(c1nn2c(C(F)(F)F)cc(-c3ccc(F)cc3)nc2c1Cl)N1CCOCC1 | inactive
72 | CCC(=O)Nc1ccc(S(=O)(=O)c2ccc(NC(=O)CC)cc2)cc1 | inactive
73 | OC1(CC#CCN2CCCCC2)c2ccccc2-c2ccccc21 | inactive
74 | COc1ccc(-c2nc3n(c2C)Cc2ccccc2-3)cc1 | 32.8 µM (active)
75 | S=c1[nH]nc(C2CCCCC2)n1/N=C/c1ccc(Br)cc1 | inactive
76 | C=CCSc1nc2ccccc2n1C(=O)/C=C/c1cc(OC)c(OC)c(OC)c1 | inactive
77 | CCc1oc(C(=O)OC)cc1CSC(=N)N | inactive
78 | CSc1nc(SCC(=O)O)c2c3c(sc2n1)COC(C)(C)C3 | inactive
79 | O=C(O)CCCC(=O)N1N=C(c2ccccc2)CC1c1cccs1 (stereo not drawn) | inactive
80 | CC(C)CN(CC(C)C)C(=O)c1cc2c(=O)n3ccccc3nc2s1 | inactive
81 | O=C(COc1ccccc1Cl)NCCCNC(=O)c1cnccn1 | inactive
82 | Cc1ccc(OC(=O)c2cc(C)nn2C(C)(C)C)cc1 | inactive
83 | CC(=O)/C(N=Nc1nc2c([nH]1)c(=O)n(C)c(=O)n2C)=C(\C)O | inactive
84 | CCN(CC)c1ccc2c(Cl)c(Br)c(=O)oc2c1 | inactive
85 | COc1ccc(NS(=O)(=O)c2ccc(N3CC(O)=C(c4ccccc4)C3=N)cc2)cc1 | inactive
86 | N#C/C(=C/c1ccc(F)cc1)C(N)=S | inactive
87 | CCC(Oc1ccccc1)C(=O)N(C)CC(=O)N(CC(C)C)c1c(N)n(CC(C)C)c(=O)[nH]c1=O (stereo not drawn) | inactive
88 | COc1ccc(C(=O)CSc2nc3ncccc3[nH]2)cc1OC | inactive
89 | O=C(Nc1cccc([N+](=O)[O-])c1)N1CCCc2ccccc21 | inactive
90 | CCCCC(=O)NC(c1ccco1)c1c(O)ccc2ccccc12 (stereo not drawn) | inactive
91 | CC(CCc1ccccc1)NC(=O)COC(=O)c1ccc(F)cc1 (stereo not drawn) | inactive
92 | O=C(NCc1ccccc1)c1cccnc1Sc1ccccc1 | inactive

Row | Structure (SMILES) | Potency
93 | c1ccc2c(c1)nc(Nc1ccc(N3CCCCC3)cc1)c1nncn12 | inactive
94 | COc1ccc(C2NC(=S)NC3=C2N2CCC3CC2)cc1 (stereo not drawn) | inactive
95 | COC(=O)N/N=C/c1ccccc1OCCOc1ccc(OC)cc1 | inactive
96 | CC1=NOC2(C1)N(C)c1ccccc1C2(C)C (stereo not drawn) | inactive
97 | COc1ccc(CCn2c(S)nc3ccccc3c2=O)cc1 | inactive
98 | Cc1nc(Nc2ccc(Cl)cc2)c2oc3ccccc3c2n1 | inactive
99 | Cc1ccccc1S(=O)(=O)Oc1ccc2ccc(O)cc2c1 | inactive
100 | CCOC(=O)c1ccc(-n2c(C)nc3ccc(Br)cc3c2=O)cc1 | inactive
101 | COc1ccccc1C(=O)NC(=O)Nc1cccc(Cl)c1 | inactive
102 | Cc1ccc(NC(=O)NC(=O)N(C(C)C)S(C)(=O)=O)nc1 | inactive
103 | N#Cc1c(-c2ccccc2)cc(-c2ccccc2)[nH]c1=O | inactive
104 | COc1ccccc1S(=O)(=O)Nc1ccc(-c2nnc3n2CCCCC3)cc1 | inactive
105 | O=C(O)c1nccnc1C(=O)Nc1ccccc1-c1ccccc1 | inactive
106 | O=C(CN1CCN(Cc2ccccc2)CC1)Nc1ccc(Cl)cc1 | inactive
107 | CCCCCCCCCn1ccc(=N)cc1 | inactive
108 | CCOC(=O)NC(C(Cl)(Cl)Cl)S(=O)(=O)c1ccccc1 (stereo not drawn) | inactive
109 | CCOC(=O)C1=C(O)C(=O)N(Cc2ccccc2)C1 | inactive
110 | CNC(=S)N(CCc1c(C)[nH]c2ccc(Cl)cc12)Cc1cccnc1 | inactive
111 | O=C(O)c1ccc(-c2nc3ccccc3s2)o1 | inactive
112 | Clc1cccc(CN2CCC(Cc3ccccc3)CC2)c1 | inactive
113 | CCn1c(N2CCN(CC(=O)c3c[nH]c4ccccc34)CC2)nc2c1c(=O)[nH]c(=O)n2C | inactive
